The values below come from ChEMBL document CHEMBL2218924, “A broad activity screen in support of a chemogenomic map for kinase signalling research and drug discovery” (Biochem J, 2013).

For assay [1], the target named is Tyrosine-protein kinase Fgr (Homo sapiens) (UniProt P09769). To be noted: at 10 µM.
Assay [2] deals with Vascular endothelial growth factor receptor 1 (Homo sapiens) (UniProt P17948). The following applies: at 1 µM.
Assay [3] has the same target. The following applies: at 10 µM.
Assay [4] concerns the target Vascular endothelial growth factor receptor 3 (Homo sapiens) (UniProt P35916). The following applies: at 10 µM.
In assay [5] the target is Macrophage colony-stimulating factor 1 receptor (Homo sapiens) (UniProt P07333). The following applies: at 10 µM.
Sequence of Macrophage colony-stimulating factor 1 receptor (Homo sapiens) (P07333 whole entry): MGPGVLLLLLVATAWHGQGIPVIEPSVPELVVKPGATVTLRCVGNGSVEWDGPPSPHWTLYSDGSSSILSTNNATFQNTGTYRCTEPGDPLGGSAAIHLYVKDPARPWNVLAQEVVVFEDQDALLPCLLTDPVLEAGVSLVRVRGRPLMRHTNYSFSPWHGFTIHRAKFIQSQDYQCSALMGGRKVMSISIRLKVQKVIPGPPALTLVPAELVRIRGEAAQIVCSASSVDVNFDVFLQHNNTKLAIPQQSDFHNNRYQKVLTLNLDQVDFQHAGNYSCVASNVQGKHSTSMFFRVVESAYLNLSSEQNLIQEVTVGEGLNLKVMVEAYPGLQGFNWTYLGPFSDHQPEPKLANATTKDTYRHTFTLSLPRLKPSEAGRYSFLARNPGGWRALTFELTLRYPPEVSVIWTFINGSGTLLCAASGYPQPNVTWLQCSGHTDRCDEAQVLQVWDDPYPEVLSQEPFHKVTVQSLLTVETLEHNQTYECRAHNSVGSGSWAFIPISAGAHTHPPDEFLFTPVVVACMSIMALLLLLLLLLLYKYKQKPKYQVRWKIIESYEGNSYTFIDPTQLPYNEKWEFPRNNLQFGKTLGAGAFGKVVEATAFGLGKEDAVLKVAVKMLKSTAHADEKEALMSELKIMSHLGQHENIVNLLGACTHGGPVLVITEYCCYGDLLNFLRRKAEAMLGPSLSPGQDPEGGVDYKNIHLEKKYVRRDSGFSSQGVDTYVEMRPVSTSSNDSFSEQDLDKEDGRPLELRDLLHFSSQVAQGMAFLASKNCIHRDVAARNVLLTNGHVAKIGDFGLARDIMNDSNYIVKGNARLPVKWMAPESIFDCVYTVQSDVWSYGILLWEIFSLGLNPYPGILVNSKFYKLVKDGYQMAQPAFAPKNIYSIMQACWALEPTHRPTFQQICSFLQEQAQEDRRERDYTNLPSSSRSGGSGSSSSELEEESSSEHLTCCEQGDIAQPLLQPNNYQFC
Assay [6] concerns the target Tyrosine-protein kinase Fyn (Homo sapiens) (UniProt P06241). The following applies: at 10 µM.
Assay [7] has as its target G protein-coupled receptor kinase 5 (Homo sapiens) (UniProt P34947). To be noted: at 10 µM.
Assay [8] deals with G protein-coupled receptor kinase 6 (Homo sapiens) (UniProt P43250). The following applies: at 10 µM.
Assay [9] has as its target Tyrosine-protein kinase Fer (Homo sapiens) (UniProt P16591). The following applies: at 10 µM.
For assay [10], the target named is Receptor-type tyrosine-protein kinase FLT3 (Homo sapiens) (UniProt P36888). The following applies: at 1 µM.
Sequence of Receptor-type tyrosine-protein kinase FLT3 (Homo sapiens) (P36888 whole entry): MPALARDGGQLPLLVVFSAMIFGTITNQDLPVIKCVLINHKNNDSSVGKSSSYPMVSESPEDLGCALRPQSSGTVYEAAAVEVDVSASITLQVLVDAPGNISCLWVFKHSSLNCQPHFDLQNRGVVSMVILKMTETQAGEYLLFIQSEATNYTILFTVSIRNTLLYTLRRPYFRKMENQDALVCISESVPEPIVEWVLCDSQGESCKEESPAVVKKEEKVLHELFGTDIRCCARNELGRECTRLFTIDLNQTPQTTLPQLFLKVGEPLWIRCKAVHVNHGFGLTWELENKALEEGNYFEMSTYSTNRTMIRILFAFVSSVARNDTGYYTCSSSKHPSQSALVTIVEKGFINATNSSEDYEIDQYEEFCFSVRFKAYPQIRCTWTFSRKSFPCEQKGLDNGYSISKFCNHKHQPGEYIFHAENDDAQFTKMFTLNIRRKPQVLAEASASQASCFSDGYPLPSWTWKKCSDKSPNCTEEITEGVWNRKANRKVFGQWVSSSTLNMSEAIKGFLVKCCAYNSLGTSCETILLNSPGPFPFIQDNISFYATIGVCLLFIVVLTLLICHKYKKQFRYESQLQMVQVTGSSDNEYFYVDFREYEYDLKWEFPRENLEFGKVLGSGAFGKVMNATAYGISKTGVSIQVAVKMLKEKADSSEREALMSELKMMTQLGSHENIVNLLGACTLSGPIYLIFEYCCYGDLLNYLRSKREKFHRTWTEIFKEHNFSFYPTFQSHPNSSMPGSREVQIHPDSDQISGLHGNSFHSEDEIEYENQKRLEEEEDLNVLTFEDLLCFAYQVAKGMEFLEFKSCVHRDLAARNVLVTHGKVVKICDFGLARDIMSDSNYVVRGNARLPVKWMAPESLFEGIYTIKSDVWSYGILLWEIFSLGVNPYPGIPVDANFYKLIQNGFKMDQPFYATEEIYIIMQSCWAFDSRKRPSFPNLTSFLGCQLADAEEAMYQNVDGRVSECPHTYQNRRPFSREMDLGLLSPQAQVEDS
For assay [11] the target is unchanged. The following applies: at 10 µM.
Assay [12] has as its target Vascular endothelial growth factor receptor 3 (Homo sapiens) (UniProt P35916). To be noted: at 1 µM.
The target in assay [13] is Macrophage colony-stimulating factor 1 receptor (Homo sapiens) (UniProt P07333). The following applies: at 1 µM.
Assay [14] deals with T1, Mitogen-activated protein kinase kinase kinase kinase 2 (Homo sapiens) (UniProt Q12851).
T1 sequence (whole entry): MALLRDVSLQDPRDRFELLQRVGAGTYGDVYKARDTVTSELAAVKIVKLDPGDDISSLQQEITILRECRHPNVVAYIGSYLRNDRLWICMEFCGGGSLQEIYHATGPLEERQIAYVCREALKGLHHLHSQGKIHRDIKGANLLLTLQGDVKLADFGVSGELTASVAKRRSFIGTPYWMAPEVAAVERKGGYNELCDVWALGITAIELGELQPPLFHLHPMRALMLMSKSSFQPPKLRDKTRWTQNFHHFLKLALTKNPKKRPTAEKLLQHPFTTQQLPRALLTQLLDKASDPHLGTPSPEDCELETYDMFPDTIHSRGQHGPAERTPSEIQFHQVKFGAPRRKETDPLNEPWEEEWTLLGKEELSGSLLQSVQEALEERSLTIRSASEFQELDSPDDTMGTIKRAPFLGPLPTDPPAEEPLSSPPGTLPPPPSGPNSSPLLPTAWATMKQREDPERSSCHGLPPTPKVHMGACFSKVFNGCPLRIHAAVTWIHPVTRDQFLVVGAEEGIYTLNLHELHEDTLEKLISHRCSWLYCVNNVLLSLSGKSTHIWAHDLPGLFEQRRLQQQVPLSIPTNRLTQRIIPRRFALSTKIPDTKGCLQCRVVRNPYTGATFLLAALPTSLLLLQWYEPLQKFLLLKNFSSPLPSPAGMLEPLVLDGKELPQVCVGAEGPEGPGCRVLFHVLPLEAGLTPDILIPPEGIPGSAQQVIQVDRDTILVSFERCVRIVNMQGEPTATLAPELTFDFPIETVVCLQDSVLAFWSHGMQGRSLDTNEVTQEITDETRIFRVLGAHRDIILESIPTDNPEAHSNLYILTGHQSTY
The following applies: at 1 µM.

The target of assay [15] is T1, Mitogen-activated protein kinase kinase kinase kinase 2 (Homo sapiens). To be noted: at 10 µM.
In assay [16] the target is Tyrosine-protein kinase Fes/Fps (Homo sapiens) (UniProt P07332). The following applies: at 1 µM.
Sequence of Tyrosine-protein kinase Fes/Fps (Homo sapiens) (P07332 whole entry): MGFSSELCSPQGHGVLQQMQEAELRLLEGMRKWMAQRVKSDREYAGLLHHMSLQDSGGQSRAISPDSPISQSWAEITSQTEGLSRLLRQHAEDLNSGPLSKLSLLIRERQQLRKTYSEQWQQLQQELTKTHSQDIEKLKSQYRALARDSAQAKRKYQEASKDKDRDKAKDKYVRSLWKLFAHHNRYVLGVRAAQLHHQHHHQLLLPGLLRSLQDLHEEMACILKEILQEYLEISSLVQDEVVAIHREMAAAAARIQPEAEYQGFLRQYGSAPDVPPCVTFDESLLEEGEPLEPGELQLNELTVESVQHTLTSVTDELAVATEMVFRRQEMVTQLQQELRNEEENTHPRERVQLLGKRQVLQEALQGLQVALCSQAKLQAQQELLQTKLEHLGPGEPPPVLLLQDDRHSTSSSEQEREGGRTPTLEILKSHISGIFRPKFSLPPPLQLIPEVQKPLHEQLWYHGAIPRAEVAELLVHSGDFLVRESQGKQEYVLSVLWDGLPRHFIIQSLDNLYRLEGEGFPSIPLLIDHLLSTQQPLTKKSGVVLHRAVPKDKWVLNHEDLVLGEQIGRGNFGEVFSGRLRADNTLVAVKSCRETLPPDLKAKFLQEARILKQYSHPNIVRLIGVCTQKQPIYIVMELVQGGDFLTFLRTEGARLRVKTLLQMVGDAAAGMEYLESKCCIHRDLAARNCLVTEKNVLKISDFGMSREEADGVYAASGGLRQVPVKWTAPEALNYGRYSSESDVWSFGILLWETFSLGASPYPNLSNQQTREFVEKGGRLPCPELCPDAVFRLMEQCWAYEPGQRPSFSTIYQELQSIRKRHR
For assay [17] the target is unchanged. To be noted: at 10 µM.
Assay [18] addresses Tyrosine-protein kinase Fyn (Homo sapiens) (UniProt P06241). To be noted: at 1 µM.
Assay [19] deals with Tyrosine-protein kinase Fgr (Homo sapiens) (UniProt P09769). The following applies: at 1 µM.
In assay [20] the target is T2, Rhodopsin kinase GRK7 (Homo sapiens) (UniProt Q8WTQ7).
T2 sequence (whole entry): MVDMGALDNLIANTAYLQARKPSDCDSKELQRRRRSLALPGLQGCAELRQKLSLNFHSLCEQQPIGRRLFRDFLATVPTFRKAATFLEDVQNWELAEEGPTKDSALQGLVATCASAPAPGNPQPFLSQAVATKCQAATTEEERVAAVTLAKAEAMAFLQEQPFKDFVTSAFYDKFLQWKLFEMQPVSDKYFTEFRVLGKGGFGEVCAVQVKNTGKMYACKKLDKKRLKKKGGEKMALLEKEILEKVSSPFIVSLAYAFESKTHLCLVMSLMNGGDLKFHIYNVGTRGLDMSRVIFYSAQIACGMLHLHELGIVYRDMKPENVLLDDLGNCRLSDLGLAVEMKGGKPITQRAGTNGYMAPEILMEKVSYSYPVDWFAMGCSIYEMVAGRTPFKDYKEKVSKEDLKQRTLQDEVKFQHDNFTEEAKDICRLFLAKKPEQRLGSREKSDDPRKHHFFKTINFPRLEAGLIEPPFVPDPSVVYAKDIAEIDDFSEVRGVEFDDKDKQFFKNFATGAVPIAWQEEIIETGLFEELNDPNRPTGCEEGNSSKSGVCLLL
The following applies: at 1 µM.

Sequence of Tyrosine-protein kinase Fyn (Homo sapiens) (P06241 2-537 limits assumed): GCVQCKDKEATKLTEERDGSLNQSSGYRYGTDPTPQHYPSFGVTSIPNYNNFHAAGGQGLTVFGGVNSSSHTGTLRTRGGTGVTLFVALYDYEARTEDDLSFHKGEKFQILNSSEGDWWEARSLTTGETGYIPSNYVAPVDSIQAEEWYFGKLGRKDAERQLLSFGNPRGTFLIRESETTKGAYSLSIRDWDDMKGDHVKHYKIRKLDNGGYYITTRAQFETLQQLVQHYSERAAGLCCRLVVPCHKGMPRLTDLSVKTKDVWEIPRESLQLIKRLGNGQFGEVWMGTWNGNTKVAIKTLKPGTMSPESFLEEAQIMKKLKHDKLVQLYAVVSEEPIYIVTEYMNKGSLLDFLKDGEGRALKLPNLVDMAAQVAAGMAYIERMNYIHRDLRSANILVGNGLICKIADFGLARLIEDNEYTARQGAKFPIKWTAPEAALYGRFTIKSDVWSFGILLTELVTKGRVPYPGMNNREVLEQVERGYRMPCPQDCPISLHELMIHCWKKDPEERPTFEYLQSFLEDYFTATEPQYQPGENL
Sequence of Tyrosine-protein kinase Fgr (Homo sapiens) (P09769 2-529 limits assumed): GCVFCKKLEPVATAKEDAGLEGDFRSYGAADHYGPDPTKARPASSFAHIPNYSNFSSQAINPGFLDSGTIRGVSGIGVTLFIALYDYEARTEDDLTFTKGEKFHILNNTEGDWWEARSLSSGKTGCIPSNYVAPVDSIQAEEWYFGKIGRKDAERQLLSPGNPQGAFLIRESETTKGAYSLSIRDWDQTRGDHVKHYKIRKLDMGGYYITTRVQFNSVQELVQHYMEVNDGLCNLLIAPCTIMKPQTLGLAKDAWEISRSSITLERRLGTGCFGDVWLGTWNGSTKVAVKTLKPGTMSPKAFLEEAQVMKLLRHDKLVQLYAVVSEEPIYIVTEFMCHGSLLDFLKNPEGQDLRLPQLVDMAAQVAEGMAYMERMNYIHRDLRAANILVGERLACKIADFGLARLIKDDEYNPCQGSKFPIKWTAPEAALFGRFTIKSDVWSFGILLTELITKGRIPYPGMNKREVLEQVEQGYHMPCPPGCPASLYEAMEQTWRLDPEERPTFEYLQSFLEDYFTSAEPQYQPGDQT
Sequence of Tyrosine-protein kinase Fer (Homo sapiens) (P16591 whole entry, looked up): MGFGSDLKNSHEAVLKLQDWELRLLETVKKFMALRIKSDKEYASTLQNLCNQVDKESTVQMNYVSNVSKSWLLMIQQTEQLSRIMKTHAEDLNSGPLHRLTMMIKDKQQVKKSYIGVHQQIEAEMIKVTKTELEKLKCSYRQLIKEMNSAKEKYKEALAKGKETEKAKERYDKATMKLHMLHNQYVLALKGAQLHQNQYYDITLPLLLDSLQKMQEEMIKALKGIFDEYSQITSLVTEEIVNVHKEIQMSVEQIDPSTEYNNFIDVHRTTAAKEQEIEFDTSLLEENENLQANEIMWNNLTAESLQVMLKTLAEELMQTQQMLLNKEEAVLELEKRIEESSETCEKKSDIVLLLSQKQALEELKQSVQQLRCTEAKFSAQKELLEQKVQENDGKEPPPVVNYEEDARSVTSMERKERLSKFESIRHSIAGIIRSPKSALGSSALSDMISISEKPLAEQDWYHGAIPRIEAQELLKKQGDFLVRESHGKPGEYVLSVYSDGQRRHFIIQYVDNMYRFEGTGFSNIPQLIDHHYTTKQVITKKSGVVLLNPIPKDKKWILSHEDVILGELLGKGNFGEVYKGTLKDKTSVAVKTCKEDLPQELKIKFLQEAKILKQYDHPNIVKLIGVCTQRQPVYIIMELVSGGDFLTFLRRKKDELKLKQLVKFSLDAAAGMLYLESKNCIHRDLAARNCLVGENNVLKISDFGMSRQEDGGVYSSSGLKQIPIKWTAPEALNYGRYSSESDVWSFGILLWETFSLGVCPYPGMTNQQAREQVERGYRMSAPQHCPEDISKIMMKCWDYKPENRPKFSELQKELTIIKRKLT

For `O=c1c(-c2ccc(F)cc2)c(-c2ccncc2)[nH]n1-c1ccc(Cl)cc1`, the residual activity turned out to be 65% in assay [1]; 100% in assay [2]; 50% in assay [3]; 20% in assay [4]; 61% in assay [5]; 66% in [6]. Besides, the residual activity in assay [7] and in assay [8] was 100% throughout.

Regarding `CC(C)(C)c1nc2c3ccc(F)cc3c3c(=O)[nH]ccc3c2[nH]1`, the residual activity in [9] was found to be 27%; in assay [10], 45%; in assay [11] it was 26%; in assay [12], 28%; in [4], 16%; in assay [13], 54%. For the same compound, the residual activity worked out at 18% in assay [5]; 19% in [14]; 11% in [15]; 66% in assay [7]; 68% in assay [8].

In the case of `O=C1Cc2c([nH]c3ccc(Br)cc23)-c2ccccc2N1`, the residual activity in assay [16] worked out at 63%; in assay [17], 38%; in assay [2], 77%; in [3], 39%; in assay [10] it was 65%; in assay [11], 34%. Also, the residual activity in assay [12] was 56%; in assay [4] it was 22%; in [13], 49%; in [5], 23%; in assay [18] it was 31%; in assay [6] it was 11%. Moreover, the residual activity is 6% in [14], -1% in assay [15] and 96% in [7].

With `CCOC(=O)c1c(C)[nH]c(/C=C2\C(=O)Nc3ccccc32)c1C`, the residual activity in assay [16] was determined as 119%; in [17] it was 80%; in assay [19] it was 87%; in assay [1], 74%; in assay [2], 38%; in assay [3], 15%. Besides, the residual activity amounted to 6% in assay [10]; 9% in assay [11]; 1% in assay [12]; 3% in assay [4]; 20% in assay [13]; 9% in assay [5]. For the same compound, the residual activity in assay [18] was determined as 87%; in assay [6], 99%; in assay [14] it was 89%; in assay [15], 77%; in assay [8], 94%.

For `O=C1Cc2c([nH]c3ccc([N+](=O)[O-])cc23)-c2ccccc2N1`, the residual activity stood at 35% in assay [16]; 43% in assay [17]; 40% in assay [19]; 48% in assay [1]; 49% in [2]; 24% in assay [3]. The residual activity in assay [10] was 30%; in assay [11], 20%; in [12], 29%; in assay [4], 32%; in assay [13], 33%; in [5] it was 26%. For the same compound, the residual activity in assay [18] is 20%; in [6] it was 0%; in assay [14] it was 2%; in assay [15] it was 5%.

As to `COc1ccc(COc2ccc(Cc3cnc(N)nc3N)cc2OC)cc1`, the residual activity in assay [4] came out at 115%; in assay [15] it was 63%.

In the case of `CC(C)N(CCC(=O)c1ccc2ccccc2c1)Cc1ccccc1`, the residual activity came out at 87% in assay [9]; 82% in assay [11]; 125% in assay [5]; 88% in assay [18]; 88% in assay [6]; 82% in assay [14]. For the same compound, the residual activity in assay [15] came to 80%.

Consider `N#C/C(=C\c1ccc(O)c(O)c1)C(=O)NCc1ccccc1`, for which the residual activity was 124% in [16]; 76% in assay [17]; 82% in [1]; 67% in [13]; 81% in [5]; 80% in [6]. Moreover, in assay [15], the residual activity was 85%.

As for `Cc1cc(C)c(/C=C2\C(=O)Nc3ccccc32)[nH]1`, the residual activity in assay [9] was determined as 55%; in assay [19], 53%; in assay [1], 30%; in assay [2], 3%; in assay [3] it was 0%; in assay [10], 1%. In addition, the residual activity came to 0% in assay [11]; 1% in assay [12]; 0% in assay [4]; 2% in [13]; 0% in assay [5]; 75% in assay [18]. The residual activity is 19% in assay [6], 57% in [14], 11% in assay [15] and 74% in assay [20].

On to `O=C1Nc2ccc(Cl)cc2/C1=C/c1cc(Cl)c(O)c(Cl)c1`, for which the residual activity in assay [19] came out at 96%; in assay [1], 42%; in [2], 55%; in [3] it was 1%; in [10], 21%; in assay [11], 1%. Further, the residual activity in [12] amounted to 3%; in assay [4] it was 1%; in [13], 7%; in assay [5], 1%; in [18], 67%; in assay [6], 25%. For the same compound, the residual activity in [14] came to 46%; in assay [15], 14%; in [8] it was 82%; in assay [20], 91%.

In the case of `CN([C@@H](Cc1ccc(OS(=O)(=O)c2cccc3cnccc23)cc1)C(=O)N1CCN(c2ccccc2)CC1)S(=O)(=O)c1cccc2cnccc12`, in assay [11], the residual activity was determined as 76%.
